Screening results (PubChem)
PHOSPHO1 block: PHOSPHO1 (human) inhibition | 290,000 compounds, 1.1% hits | recombinant PHOSPHO1, absorbance phosphatase assay | AID 1565 | Q8TCT1 | inhibition, % at 13.3 µM; in the data active = inhibition above about 60%
Efflux pump mplx: inhibitors of Candida antifungal efflux pumps expressed in yeast | S. cerevisiae Candida pump triplex, Nile Red efflux | inhibition, % at 10 µM | 330,000 compounds, 0.44% hits | AID 485275;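 active = plate passing quality check with inhibition over a set limit, or well fluorescence over plate mean plus 4 SD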;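 also: Nile Red retained in pooled yeast measured as flow cytometry median fluorescence; 0% = buffer negative control and 100% = Enniatin B positive control; higher means more Nile Red kept so more efflux inhibition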
KCC2 mod: modulates chloride dependent transport by human KCC2; KCC2 cells, thallium flux FluoZin-2 fluorescence; B-score of Tl+ flux slope (higher = more flux/activation; lower = inhibition) at 10 µM; 190,000 compounds, 2.2% hits; AID 1456;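 active = thallium flux slope and its plate-corrected score both differing from the plate sample mean at a set confidence after two filtering rounds, in either direction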;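 also: slope of fluorescence scaled to starting intensity during 10 to 20 s after thallium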
Target sequence (Q9H2X9 whole entry, looked up): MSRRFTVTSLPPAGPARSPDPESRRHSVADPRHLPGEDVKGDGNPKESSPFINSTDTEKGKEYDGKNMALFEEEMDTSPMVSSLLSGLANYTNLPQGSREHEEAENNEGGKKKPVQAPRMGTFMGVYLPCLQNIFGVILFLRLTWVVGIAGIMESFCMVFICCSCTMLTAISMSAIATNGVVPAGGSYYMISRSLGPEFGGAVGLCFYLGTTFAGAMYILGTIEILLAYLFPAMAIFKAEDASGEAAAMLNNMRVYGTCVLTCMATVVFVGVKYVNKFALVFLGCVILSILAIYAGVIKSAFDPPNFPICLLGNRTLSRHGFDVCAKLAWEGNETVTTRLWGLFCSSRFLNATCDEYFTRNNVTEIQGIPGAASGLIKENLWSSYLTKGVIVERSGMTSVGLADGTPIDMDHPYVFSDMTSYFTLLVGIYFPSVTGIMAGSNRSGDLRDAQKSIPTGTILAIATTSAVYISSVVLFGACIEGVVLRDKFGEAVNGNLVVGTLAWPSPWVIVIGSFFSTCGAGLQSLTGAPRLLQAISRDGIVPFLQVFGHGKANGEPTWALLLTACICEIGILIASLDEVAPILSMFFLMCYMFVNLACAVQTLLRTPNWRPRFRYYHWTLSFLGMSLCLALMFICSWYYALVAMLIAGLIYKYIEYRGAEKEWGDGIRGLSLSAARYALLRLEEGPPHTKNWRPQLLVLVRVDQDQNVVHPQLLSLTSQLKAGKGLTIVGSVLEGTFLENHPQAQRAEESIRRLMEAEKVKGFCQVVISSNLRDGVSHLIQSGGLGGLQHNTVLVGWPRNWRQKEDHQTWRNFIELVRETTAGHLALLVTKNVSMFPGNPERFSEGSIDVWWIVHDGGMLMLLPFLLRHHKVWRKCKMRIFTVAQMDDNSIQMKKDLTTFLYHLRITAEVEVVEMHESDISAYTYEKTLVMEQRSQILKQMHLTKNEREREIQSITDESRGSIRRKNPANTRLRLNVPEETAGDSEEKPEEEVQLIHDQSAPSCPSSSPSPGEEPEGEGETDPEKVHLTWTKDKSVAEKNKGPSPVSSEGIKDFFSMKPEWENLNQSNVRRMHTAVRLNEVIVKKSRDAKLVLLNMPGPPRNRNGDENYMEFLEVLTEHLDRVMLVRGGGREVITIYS
Calb FLC: C. albicans growth modulation with fluconazole | C. albicans CaCi-2 (fluconazole-resistant clinical isolate) + fluconazole, Alamar Blue growth, 48 h | growth inhibition, % (test concentration not listed) | 300,000 compounds, 0.57% hits;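 active = growth inhibition above about 58% in most replicates, limit read from the data, passing the limit was not always enough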;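 also: all wells also contain fluconazole at 8 µg/ml as a sub-toxic cotreatment; 0% = median of DMSO wells and 100% = median of geldanamycin control wells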
H9c2 protect: protects H9c2 cardiomyocytes from peroxide injury; H2O2 injury protection, ATPLite, 2 h; protection from H2O2 cell death, % at 20 µM; 360,000 compounds, 0.63% hits;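 active = compounds giving at least 50% protection of heart cells from peroxide-induced death in the single-dose screen, raw or plate-pattern-corrected value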;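 also: 0% = DMSO wells with peroxide and 100% = DMSO wells without peroxide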
Starred values were filed as active, the others as inactive; i = inactive; ? = inconclusive; · = no result shown. Most compounds without a hit are left out; they make up all but 3.3% or so of the library.

SMILES	PHOSPHO1 block	Efflux pump mplx	KCC2 mod	Calb FLC	H9c2 protect
Cc1csc2ncc(C(=O)N3CCCc4ccccc43)c(=O)n12	26.2	0.0	0.228	-2.2	8.0
COc1ccc2nc(-c3ccccn3)[nH]c2c1	·	-0.1	·	0.8	-12.7
CC1(C)CC(N2CCN(CCO)CC2)=CC(=S)N1	24.4	0.1	-0.687	4.6	4.0
COc1ccccc1N1C(=O)CSC1=NC(=O)c1ccccc1	36.8	0.0	-0.253	14.1	1.1
O=S(=O)(/N=C(\Nc1ccc(F)cc1)C(F)(F)F)c1ccccc1	17.6	-0.1	·	9.3	-2.8
C/C=C/Cn1c(SC)nc2c1c(=O)[nH]c(=O)n2C	71.4*	0.0	0.035	10.3	18.9
C=CCn1c(SCc2ccc(C#N)cc2)nnc1-c1cccc(OC)c1	12.7	0.0	·	-0.8	-10.1
Cc1cc(C(=O)CSc2nc3ccccc3o2)c(C)n1CC1CCCO1 (configuration not stated)	92.7*	0.1	0.0887	-4.1	-34.2
Cc1nn(CC(=O)Nc2cccc(Cl)c2)c(=O)c2cc(-c3ccccc3)nn12	64.7*	0.0	·	8.9	1.7
O=C(O)c1ccccc1C(=O)Nc1n[nH]c(=S)s1	98.8*	-0.2	-0.391	?	15.4
O=C(COC(=O)/C=C/c1cccc(F)c1)NC(=O)NC1CCCC1	·	0.1	·	·	9.4
O=C(c1ccc(Cl)cc1)c1cccc(O)c1	·	·	·	·	-7.9
CNC(=O)c1nnsc1S(=O)c1ccc(Cl)cc1 (configuration not stated)	4.0	·	0.615	105.1*	-18.4
CCN(CC)C(=S)SCC(=O)c1ccccc1	38.2	0.1	0.00139	-3.3	1.2
COc1ccccc1N1CCN(CCN2C(=O)CC(=C3c4ccccc4-c4ccccc43)C2=O)CC1	·	-0.1	-0.466	8.7	·
CCN(CC)C(=O)C1=C(C)N(CCCOC)C(=O)C(CC(=O)NC2CCCC2)C1 (configuration not stated)	·	·	·	·	14.6
Cc1[nH]n(-c2ccccc2)c(=O)c1/C=N/c1ccccn1	-23.1	0.2	17.6*	3.3	-1.8
O=S(=O)(Nc1cccc(S(=O)(=O)N2CCOCC2)c1)c1cccs1	·	0.0	·	·	3.9
COc1ccc(NC(=O)N(O)C2(C#N)CCCCC2)cc1	·	·	·	·	-1.0
NNC(=O)c1cc(-c2ccc(N)cc2)nc2ccc(Br)cc12	38.6	0.1	0.608	-5.7	1.1
CC(=O)C1=C(C)NC(SCC(N)=O)=C(C#N)C1CC(C)C (configuration not stated)	-3.0	0.1	-0.699	12.5	1.6
CCOC(=O)c1cccc(Nc2nc(-c3cccnc3)nc3ccccc23)c1	-0.7	0.1	-0.337	-5.1	54.7*
O=C(O)CC(NC(=O)/C(=C/c1ccccc1)NC(=O)c1ccccc1)c1ccccc1 (configuration not stated)	6.8	0.0	·	16.3	3.0
Cc1ccccc1C(=O)NNC(=S)NC(=O)COc1ccccc1	97.4*	-0.1	19.5*	-28.3	14.4
Cc1cc(O)c(C(C)C)cc1N=Cc1cc([N+](=O)[O-])ccc1O	42.1	-0.1	0.0323	20.4	-10.5
SMILES	PHOSPHO1 block	Efflux pump mplx	KCC2 mod	Calb FLC	H9c2 protect
COC(=O)C1=C[C@@H](C(=O)OC)[C@@H]2C3=C(C(=O)C2(C)C)[C@H](C)n2c(=O)n(-c4ccccc4)c(=O)n2[C@@H]3C1	·	0.0	·	2.0	6.2
COc1ccccc1Nc1nc(N)nc(CSc2nc(C)cc(C)n2)n1	25.5	-0.3	·	-5.3	1.3
Cc1ccc(NC(=O)CCc2nc3ccccc3c(=O)[nH]2)cc1S(=O)(=O)N1CCOCC1	·	0.0	·	-2.0	86.2*
COc1cccc(NC(=O)c2oc3ccc(S(=O)(=O)N4CCOCC4)cc3c2C)c1	-21.8	0.1	-0.196	-11.9	84.8*
COc1ccc(OCC(=O)Nc2c(C)ccc3nsnc23)cc1	-57.3	0.0	·	-5.7	-2.4
CCCCN(Cc1nc2ccccc2c(=O)[nH]1)C(=O)CN1C(=O)NC2(CCCCC2)C1=O	·	0.2	·	·	83.4*
CC1(C)CC2CC(C)(CN2C(=O)COC(=O)c2n[nH]c(=O)c3ccccc23)C1 (configuration not stated)	6.7	0.0	0.329	5.6	60.1*
O=C(CN1CCOCC1)N/N=C/c1c(O)ccc2ccccc12	8.5	0.0	·	-28.9	69.1*
COc1cc(S(=O)(=O)Nc2ccc(C)cc2)ccc1N=Cc1c(C)c(C#N)c(=O)n(C)c1O	37.3	-0.1	-0.681	0.2	-5.8
CC/C(Cc1ccccc1)=N\NC(=O)c1cc(C)oc1C	6.0	-0.1	-0.163	7.2	2.7
Cc1ccc(-n2ncc3c(=O)n(CC(=O)N4CCCc5ccccc54)cnc32)cc1C	14.1	·	-3.35*	1.4	-3.2
CNC(=O)c1cccc(NC(=O)c2cc(-c3ccccc3)nc3c2cnn3C(C)C)c1	·	0.5	·	·	58.9*
Cc1ccc(C(=O)OCC(=O)Nc2cc(C(C)(C)C)no2)c(C)c1	·	0.1	·	·	-10.3
OCc1cccc(-c2csc(C(O)c3ccccc3)n2)c1 (configuration not stated)	·	·	·	·	-3.1
Cc1ccccc1N=Nc1ccc(O)c2ncccc12	-4.6	-0.2	41.4*	-9.1	37.8
CC(OC(=O)Cn1[nH]c(=O)c2ccccc2c1=O)C(=O)Nc1ccccc1[N+](=O)[O-] (configuration not stated)	·	-0.1	·	-4.0	79.3*
CCOC(=O)C1=C(C)Nc2ccccc2N=C1N	32.2	0.0	-0.692	-0.4	6.9
O=C(N/N=C/c1cn(-c2ccccc2)nc1-c1cccnc1)c1ccccc1	-7.3	-0.1	-1.01	1.1	60.6*
O=C(CSc1nccn1-c1cccc(Cl)c1)Nc1ccc2c(c1)OCCO2	74.1*	0.2	-3.5	-14.0	-15.3
CC1(C(=O)NS(=O)(=O)c2cccc(OC(F)F)c2)CCN1C(=O)Cc1ccccc1 (configuration not stated)	·	·	·	·	2.2
COc1cc(/C=N/n2nnnc2Nc2ccccc2)cc(OC)c1OC	-2.4	-0.2	0.87	1.0	85.0*
COc1ccc2[nH]cc(C=O)c2c1	-4.2	0.0	-0.21	?	4.0
CCN(CC)c1ccc2cc(-c3nnc(-c4ccncc4)o3)c(=O)oc2c1	0.1	·	i	·	64.7*
N#CC1CC(c2ccccc2)=NN1c1ccccc1[N+](=O)[O-] (configuration not stated)	-19.6	0.0	-0.794	84.9*	-8.3
Oc1ccccc1N=N/C(=N/Nc1ccccc1O)c1ccccc1	·	-0.4	·	-9.8	12.8
Cn1c(COc2ccc(Cl)cc2Cl)nnc1SCC(=O)NCC1CCCO1 (configuration not stated)	37.0	0.4	·	25.1	-6.3
O=C(COc1ccccc1)N(Cc1cccc(F)c1)C1CCS(=O)(=O)C1 (configuration not stated)	-19.6	-0.1	·	30.3	-2.8
